# In PubChem BioAssay (EPA / NIEHS):
# “And” between values parts separate entries of the source, which are not always exact repeats. Equal entries are not always repeated. The source holds several records for some structures; these can differ, active in one and inactive in another. The source made the active and inactive calls. Rule for the calls: active = hit-call score of the fitted dose curve at least 0.9, where 1 is the maximum; inactive = score below 0.9.
# Read-out: Matrix Metallopeptidase 9 (MMP9), MMP9 (gene 4318)
# Assay: BSK_BF4T_MMP9: BioMAP Diversity Plus: BF4T Assay for Matrix Metallopeptidase 9 (MMP9) Biomarker Activity (AID 2284276)
# Details: primary human bronchial epithelial cells with fibroblasts
# Outline: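 Co-culture of human bronchial epithelial cells and dermal fibroblasts dosed for 24 h; MMP-9 quantified by ELISA and fitted upward versus DMSO. Cytotoxicity monitored in parallel cultures by SRB total-protein staining at the biomarker time point.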
SMILES,outcome,AC50
O=C(O)C(F)(OC(F)(F)C(F)(OC(F)(F)C(F)(OC(F)(F)C(F)(F)C(F)(F)F)C(F)(F)F)C(F)(F)F)C(F)(F)F (centres undefined),inactive,–
FC(F)(F)C(F)(F)C(F)(F)C(F)(F)C(F)(F)C(F)(F)CCS,inactive,–
C=C(C)C(=O)OCC(F)(F)C(F)(F)C(F)(F)C(F)(F)C(F)(F)C(F)(F)C(F)(F)F,inactive,–
FC(F)(F)C(F)(F)C(F)(F)C(F)(F)CCI,inactive,–
O=C(O)C(F)(F)C(F)(F)C(F)(F)F,inactive,–
N=C(N)C(F)(F)C(F)(F)C(F)(F)C(F)(F)C(F)(F)C(F)(F)C(F)(F)F,inactive,–
O=C(O)C(F)(OC(F)(F)C(F)(OC(F)(F)C(F)(F)C(F)(F)F)C(F)(F)F)C(F)(F)F (centres undefined),inactive,–
O=C(O)C(F)(F)C(F)(F)C(F)(F)C(F)(F)C(F)(F)C(F)(F)C(F)(F)C(F)(F)C(F)(F)C(F)(F)C(F)(F)C(F)(F)C(F)(F)F,inactive,–
FC(F)(F)C(F)(F)C(F)(F)N(C(F)(F)C(F)(F)C(F)(F)F)C(F)(F)C(F)(F)C(F)(F)F,inactive,–
O=C(O)C=C(C(F)(F)F)C(F)(F)F,inactive,–
O=C(O)C(F)(F)C(F)(F)F,inactive,–
FC(F)(I)C(F)(F)C(F)(F)C(F)(F)I,–,54.1 µM (active) and 47 µM (active) and 46.8 µM (active)
OCC(F)(F)C(F)(F)C(F)(F)F,inactive,–
FC(F)(F)C(F)(F)C(F)(F)C(F)(F)C(F)(F)C(F)(F)C(F)(F)Br,inactive,–
OCC(F)(F)C(F)(F)C(F)(F)C(F)F,inactive,–
OCCCC(F)(F)C(F)(F)C(F)(F)C(F)(F)C(F)(F)C(F)(F)C(F)(F)F,–,44.8 µM (active) and 55.3 µM (active)
O=S(=O)(OCC(F)F)C(F)(F)F,inactive,–
O=S(=O)(O)C(F)(F)C(F)(F)C(F)(F)C(F)(F)C(F)(F)C(F)(F)C(F)(F)F,inactive,–
OCC(F)(F)C(F)(F)C(F)(F)C(F)(F)C(F)(F)C(F)(F)F,inactive,–
C=CC(=O)OCC(F)(F)C(F)(F)C(F)(F)C(F)(F)COC(=O)C=C,inactive,18.2 µM (active)
O=C(O)C(F)(F)C(F)(F)C(F)(F)C(F)(F)C(F)(F)C(F)(F)C(F)(F)C(F)(F)C(F)(F)C(F)F,–,21.4 µM (active) and 15.7 µM (active)
C=C(C)C(=O)OCC(F)(F)C(F)(F)C(F)(F)F,inactive,–
FC(F)(F)C(F)(F)CNCC(F)(F)C(F)(F)F,inactive,–
COC(=O)CCC(F)(F)C(F)(F)C(F)(F)C(F)(F)F,inactive,–
CC(C)(C)C(=O)CC(=O)C(F)(F)C(F)(F)C(F)(F)F,inactive,–
O=C(O)C(F)(F)C(F)(F)C(F)(F)C(F)(F)C(F)(F)C(F)(F)C(F)(F)C(F)(F)Cl,–,37.1 µM (active) and 30 µM (active)
OCC(F)(F)C(F)(F)C(F)(F)C(F)(F)C(F)(F)C(F)F,inactive,–

# Read-out: Interleukin-8 (IL8), CXCL8 (gene 3576)
# Assay: BSK_IMphg_IL8: BioMAP Diversity Plus: IMphg Assay for Interleukin-8 (IL8) Biomarker Activity (AID 2284277)
# Details: primary human endothelial cells with macrophages
# Outline: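 Co-culture of human venular endothelial cells and macrophages exposed to chemicals for 24 h; IL-8 quantified by ELISA and compared against the DMSO baseline, with SRB total-protein staining in parallel cultures for cytotoxicity.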
SMILES,outcome,AC50
O=C(O)C(F)(OC(F)(F)C(F)(OC(F)(F)C(F)(OC(F)(F)C(F)(F)C(F)(F)F)C(F)(F)F)C(F)(F)F)C(F)(F)F (centres undefined),inactive,–
FC(F)(F)C(F)(F)C(F)(F)C(F)(F)C(F)(F)C(F)(F)CCS,inactive,0.876 µM (active)
C=C(C)C(=O)OCC(F)(F)C(F)(F)C(F)(F)C(F)(F)C(F)(F)C(F)(F)C(F)(F)F,inactive,–
FC(F)(F)C(F)(F)C(F)(F)C(F)(F)CCI,inactive,–
O=C(O)C(F)(F)C(F)(F)C(F)(F)F,inactive,–
N=C(N)C(F)(F)C(F)(F)C(F)(F)C(F)(F)C(F)(F)C(F)(F)C(F)(F)F,inactive,30 µM (active)
O=C(O)C(F)(OC(F)(F)C(F)(OC(F)(F)C(F)(F)C(F)(F)F)C(F)(F)F)C(F)(F)F (centres undefined),inactive,–
O=C(O)C(F)(F)C(F)(F)C(F)(F)C(F)(F)C(F)(F)C(F)(F)C(F)(F)C(F)(F)C(F)(F)C(F)(F)C(F)(F)C(F)(F)C(F)(F)F,inactive,–
FC(F)(F)C(F)(F)C(F)(F)N(C(F)(F)C(F)(F)C(F)(F)F)C(F)(F)C(F)(F)C(F)(F)F,inactive,–
O=C(O)C=C(C(F)(F)F)C(F)(F)F,–,6.29 µM (active) and 10.8 µM (active)
O=C(O)C(F)(F)C(F)(F)F,inactive,–
FC(F)(I)C(F)(F)C(F)(F)C(F)(F)I,inactive,1.19 µM (active)
OCC(F)(F)C(F)(F)C(F)(F)F,inactive,–
FC(F)(F)C(F)(F)C(F)(F)C(F)(F)C(F)(F)C(F)(F)C(F)(F)Br,inactive,–
OCC(F)(F)C(F)(F)C(F)(F)C(F)F,inactive,–
OCCCC(F)(F)C(F)(F)C(F)(F)C(F)(F)C(F)(F)C(F)(F)C(F)(F)F,inactive,47.5 µM (active)
O=S(=O)(OCC(F)F)C(F)(F)F,inactive,–
O=S(=O)(O)C(F)(F)C(F)(F)C(F)(F)C(F)(F)C(F)(F)C(F)(F)C(F)(F)F,inactive,–
OCC(F)(F)C(F)(F)C(F)(F)C(F)(F)C(F)(F)C(F)(F)F,inactive,–
C=CC(=O)OCC(F)(F)C(F)(F)C(F)(F)C(F)(F)COC(=O)C=C,inactive,–
O=C(O)C(F)(F)C(F)(F)C(F)(F)C(F)(F)C(F)(F)C(F)(F)C(F)(F)C(F)(F)C(F)(F)C(F)F,inactive,–
C=C(C)C(=O)OCC(F)(F)C(F)(F)C(F)(F)F,inactive,–
FC(F)(F)C(F)(F)CNCC(F)(F)C(F)(F)F,inactive,–
COC(=O)CCC(F)(F)C(F)(F)C(F)(F)C(F)(F)F,inactive,–
CC(C)(C)C(=O)CC(=O)C(F)(F)C(F)(F)C(F)(F)F,inactive,–
O=C(O)C(F)(F)C(F)(F)C(F)(F)C(F)(F)C(F)(F)C(F)(F)C(F)(F)C(F)(F)Cl,inactive,–
OCC(F)(F)C(F)(F)C(F)(F)C(F)(F)C(F)(F)C(F)F,inactive,–
